Laboratory results published in PMC7862700, “An all-to-all approach to the identification of sequence-specific readers for epigenetic DNA modifications on cytosine”.

Legend:
Assay in all cases: DAPPL (digital affinity profiling via proximity ligation, sequencing); 10 mM Tris-HCl pH 7.5, 50 mM NaCl, 1 mM DTT, 4% glycerol, room temperature, 30 min; GST-TFs on glutathione beads, 16-mer random dsDNA library, 0.1% formaldehyde crosslink after washing; high values mean tight binding
FLI1 = target: T1, FLI1 (Homo sapiens, UniProt Q01543 1-452); details: protein: recombinant; tags: N-terminal GST; dsDNA, one strand shown
T1 sequence: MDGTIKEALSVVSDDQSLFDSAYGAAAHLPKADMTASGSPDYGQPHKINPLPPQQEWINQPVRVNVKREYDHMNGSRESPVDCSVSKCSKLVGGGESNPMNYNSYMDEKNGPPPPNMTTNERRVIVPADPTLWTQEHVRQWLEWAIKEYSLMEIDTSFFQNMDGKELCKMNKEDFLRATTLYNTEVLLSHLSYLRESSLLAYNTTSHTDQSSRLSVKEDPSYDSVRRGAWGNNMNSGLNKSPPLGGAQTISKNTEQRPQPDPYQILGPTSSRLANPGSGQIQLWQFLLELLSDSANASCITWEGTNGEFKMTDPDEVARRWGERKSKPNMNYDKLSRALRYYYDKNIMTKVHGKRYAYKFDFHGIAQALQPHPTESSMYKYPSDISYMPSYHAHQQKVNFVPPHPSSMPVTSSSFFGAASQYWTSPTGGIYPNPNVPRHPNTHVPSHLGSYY
In short: (§1)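 Human transcription factors carrying a GST fusion were produced in yeast, bound to glutathione beads, tagged with DNA barcodes and pooled together with a tag-only sample. Each pool was held with 200 nmole of a random double-stranded 16-mer DNA library in Tris/NaCl/DTT/glycerol buffer for 30 min at room temperature, then washed, crosslinked in 0.1% formaldehyde, proximity-ligated with BsaI/T4 ligase (1 h, 37 °C), PCR-amplified and sequenced on an Illumina NextSeq500. Binding signal is the read frequency of each hexamer for a given factor divided by its frequency in the tag-only sample.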

ELK1 = target: T2, ELK1 (Homo sapiens, UniProt P19419 1-428); details: protein: recombinant; tags: N-terminal GST; dsDNA, one strand shown
T2 sequence: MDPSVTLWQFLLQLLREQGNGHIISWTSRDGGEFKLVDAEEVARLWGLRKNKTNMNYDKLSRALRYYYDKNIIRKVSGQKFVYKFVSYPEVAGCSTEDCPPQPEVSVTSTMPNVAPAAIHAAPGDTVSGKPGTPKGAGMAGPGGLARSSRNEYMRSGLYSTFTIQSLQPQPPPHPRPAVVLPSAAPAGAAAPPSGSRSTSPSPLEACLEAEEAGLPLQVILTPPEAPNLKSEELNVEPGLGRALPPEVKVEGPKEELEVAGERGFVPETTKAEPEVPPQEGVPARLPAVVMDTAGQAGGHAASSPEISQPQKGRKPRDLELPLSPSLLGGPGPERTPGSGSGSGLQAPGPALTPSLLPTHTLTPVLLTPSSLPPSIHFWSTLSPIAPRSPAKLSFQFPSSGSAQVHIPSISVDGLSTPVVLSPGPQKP
In short: as §1

GABPA = target: T3, GABPA (Homo sapiens, UniProt Q06546 1-454); details: protein: recombinant; tags: N-terminal GST; dsDNA, one strand shown
T3 sequence: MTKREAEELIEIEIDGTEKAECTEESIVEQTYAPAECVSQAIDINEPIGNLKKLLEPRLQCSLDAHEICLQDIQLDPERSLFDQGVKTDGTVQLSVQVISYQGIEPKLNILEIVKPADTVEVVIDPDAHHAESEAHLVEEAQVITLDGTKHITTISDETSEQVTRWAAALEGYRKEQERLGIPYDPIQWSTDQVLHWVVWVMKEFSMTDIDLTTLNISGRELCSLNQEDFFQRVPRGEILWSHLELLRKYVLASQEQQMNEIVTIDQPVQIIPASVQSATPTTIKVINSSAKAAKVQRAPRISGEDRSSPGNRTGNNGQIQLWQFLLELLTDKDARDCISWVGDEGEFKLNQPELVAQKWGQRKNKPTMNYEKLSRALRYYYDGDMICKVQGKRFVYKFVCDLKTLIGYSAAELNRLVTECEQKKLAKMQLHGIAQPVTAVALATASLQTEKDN
In short: as §1

ERG = target: T4, ERG (Homo sapiens, UniProt P11308 1-479); details: protein: recombinant; tags: N-terminal GST; dsDNA, one strand shown
T4 sequence: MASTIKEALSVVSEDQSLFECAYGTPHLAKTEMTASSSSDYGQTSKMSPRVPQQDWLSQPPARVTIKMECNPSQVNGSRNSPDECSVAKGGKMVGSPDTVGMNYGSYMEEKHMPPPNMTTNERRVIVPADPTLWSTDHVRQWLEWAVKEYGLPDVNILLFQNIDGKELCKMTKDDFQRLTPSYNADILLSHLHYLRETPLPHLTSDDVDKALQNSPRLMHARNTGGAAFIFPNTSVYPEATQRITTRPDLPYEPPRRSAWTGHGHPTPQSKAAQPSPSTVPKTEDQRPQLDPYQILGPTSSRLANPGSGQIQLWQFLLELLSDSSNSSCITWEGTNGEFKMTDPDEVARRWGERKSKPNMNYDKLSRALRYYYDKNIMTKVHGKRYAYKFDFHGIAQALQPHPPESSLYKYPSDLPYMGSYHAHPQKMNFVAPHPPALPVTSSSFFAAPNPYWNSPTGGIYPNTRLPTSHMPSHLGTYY
In short: as §1

ELF1 = ELF1 (Homo sapiens, UniProt P32519 1-619); details: protein: recombinant; tags: N-terminal GST; dsDNA, one strand shown
In short: as §1

EHF = target: T5, EHF (Homo sapiens, UniProt Q9NZC4 1-300); details: protein: recombinant; tags: N-terminal GST; dsDNA, one strand shown
T5 sequence: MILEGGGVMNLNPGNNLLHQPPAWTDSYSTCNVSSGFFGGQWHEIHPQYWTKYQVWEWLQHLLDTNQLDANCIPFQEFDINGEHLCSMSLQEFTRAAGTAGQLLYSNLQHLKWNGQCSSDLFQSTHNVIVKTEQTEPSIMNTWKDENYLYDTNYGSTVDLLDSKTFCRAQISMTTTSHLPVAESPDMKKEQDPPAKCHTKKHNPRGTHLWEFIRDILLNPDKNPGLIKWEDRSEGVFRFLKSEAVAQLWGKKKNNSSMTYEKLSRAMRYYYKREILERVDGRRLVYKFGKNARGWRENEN
In short: as §1

SPI1 = SPI1 (Homo sapiens, UniProt P17947 1-270); details: protein: recombinant; tags: N-terminal GST; dsDNA, one strand shown
In short: as §1

SPIB = SPIB (Homo sapiens, UniProt Q01892 1-262); details: protein: recombinant; tags: N-terminal GST; dsDNA, one strand shown
In short: as §1

ELK3 = target: T6, ELK3 (Homo sapiens, UniProt P41970 1-407); details: protein: recombinant; tags: N-terminal GST; dsDNA, one strand shown
T6 sequence: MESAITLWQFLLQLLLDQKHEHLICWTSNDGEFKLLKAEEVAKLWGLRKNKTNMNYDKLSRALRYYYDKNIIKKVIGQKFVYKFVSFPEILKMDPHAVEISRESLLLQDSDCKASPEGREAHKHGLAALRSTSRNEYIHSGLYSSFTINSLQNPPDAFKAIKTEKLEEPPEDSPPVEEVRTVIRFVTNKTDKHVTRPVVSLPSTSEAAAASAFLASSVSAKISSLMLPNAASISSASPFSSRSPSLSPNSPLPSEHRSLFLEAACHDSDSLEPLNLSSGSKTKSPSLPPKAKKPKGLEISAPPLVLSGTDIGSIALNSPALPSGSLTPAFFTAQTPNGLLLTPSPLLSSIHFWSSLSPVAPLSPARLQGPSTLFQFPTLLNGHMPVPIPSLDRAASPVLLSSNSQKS
In short: as §1

FEV = target: T7, FEV (Homo sapiens, UniProt Q99581 1-238); details: protein: recombinant; tags: N-terminal GST; dsDNA, one strand shown
T7 sequence: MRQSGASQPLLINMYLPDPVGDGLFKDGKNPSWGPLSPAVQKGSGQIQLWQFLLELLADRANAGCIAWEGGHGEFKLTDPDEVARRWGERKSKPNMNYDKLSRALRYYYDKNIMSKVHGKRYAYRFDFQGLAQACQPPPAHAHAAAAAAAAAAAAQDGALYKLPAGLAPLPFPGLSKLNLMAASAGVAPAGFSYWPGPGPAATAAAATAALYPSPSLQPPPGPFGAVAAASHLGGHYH
In short: as §1

ETV5 = ETV5 (Homo sapiens, UniProt P41161 1-510); details: protein: recombinant; tags: N-terminal GST; dsDNA, one strand shown
In short: as §1

HSF1 = HSF1 (Homo sapiens, UniProt Q00613 1-529); details: protein: recombinant; tags: N-terminal GST; chain copies: 3; dsDNA, one strand shown
In short: as §1

SPIC = target: T8, SPIC (Homo sapiens, UniProt Q8N5J4 1-248); details: protein: recombinant; tags: N-terminal GST; dsDNA, one strand shown
T8 sequence: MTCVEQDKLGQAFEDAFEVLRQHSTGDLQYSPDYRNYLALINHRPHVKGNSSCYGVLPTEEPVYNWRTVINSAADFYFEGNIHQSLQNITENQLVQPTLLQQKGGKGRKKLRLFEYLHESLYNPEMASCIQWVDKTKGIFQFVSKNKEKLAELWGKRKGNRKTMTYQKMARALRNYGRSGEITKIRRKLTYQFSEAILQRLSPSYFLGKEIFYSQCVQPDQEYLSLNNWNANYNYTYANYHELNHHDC
In short: as §1

ELF4 = ELF4 (Homo sapiens, UniProt Q99607 1-663); details: protein: recombinant; tags: N-terminal GST; dsDNA, one strand shown
In short: as §1

ELK4 = target: T9, ELK4 (Homo sapiens, UniProt P28324-2 1-405); details: protein: recombinant; tags: N-terminal GST; dsDNA, one strand shown
T9 sequence: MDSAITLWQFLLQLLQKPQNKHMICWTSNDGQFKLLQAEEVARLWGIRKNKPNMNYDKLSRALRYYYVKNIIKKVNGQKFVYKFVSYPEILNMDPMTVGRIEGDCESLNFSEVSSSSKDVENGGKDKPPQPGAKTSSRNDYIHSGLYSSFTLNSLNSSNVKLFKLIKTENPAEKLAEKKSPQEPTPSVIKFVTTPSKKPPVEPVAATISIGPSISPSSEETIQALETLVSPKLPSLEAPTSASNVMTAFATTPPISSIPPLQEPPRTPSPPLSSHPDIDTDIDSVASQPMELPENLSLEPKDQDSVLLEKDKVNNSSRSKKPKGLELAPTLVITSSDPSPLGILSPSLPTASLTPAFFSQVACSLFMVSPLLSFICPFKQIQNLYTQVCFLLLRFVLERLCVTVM
In short: as §1

ETV2 = target: T10, ETV2 (Homo sapiens, UniProt O00321 1-342); details: protein: recombinant; tags: N-terminal GST; dsDNA, one strand shown
T10 sequence: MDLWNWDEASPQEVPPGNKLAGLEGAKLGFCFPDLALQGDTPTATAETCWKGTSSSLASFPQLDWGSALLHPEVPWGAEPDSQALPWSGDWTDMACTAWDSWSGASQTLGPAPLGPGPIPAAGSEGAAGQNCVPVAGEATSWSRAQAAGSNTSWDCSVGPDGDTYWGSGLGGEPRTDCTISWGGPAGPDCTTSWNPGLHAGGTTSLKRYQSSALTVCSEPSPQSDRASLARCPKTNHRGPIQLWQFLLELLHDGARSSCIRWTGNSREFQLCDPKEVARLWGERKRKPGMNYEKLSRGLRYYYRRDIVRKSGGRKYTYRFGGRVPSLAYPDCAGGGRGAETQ
In short: as §1

ELF3 = target: T11, ELF3 (Homo sapiens, UniProt P78545 1-371); details: protein: recombinant; tags: N-terminal GST; dsDNA, one strand shown
T11 sequence: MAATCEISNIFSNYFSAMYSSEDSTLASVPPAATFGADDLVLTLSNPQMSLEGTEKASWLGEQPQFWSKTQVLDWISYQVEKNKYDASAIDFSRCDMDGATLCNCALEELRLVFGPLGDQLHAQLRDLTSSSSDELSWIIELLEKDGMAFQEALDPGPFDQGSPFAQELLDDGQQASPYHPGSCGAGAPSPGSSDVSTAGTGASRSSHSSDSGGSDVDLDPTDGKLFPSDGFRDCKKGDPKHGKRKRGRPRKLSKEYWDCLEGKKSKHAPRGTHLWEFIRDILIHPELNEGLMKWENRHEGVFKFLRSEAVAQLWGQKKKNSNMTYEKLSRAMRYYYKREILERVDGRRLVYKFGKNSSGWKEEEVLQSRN
In short: as §1

CRX = CRX (Homo sapiens, UniProt O43186 1-299); details: protein: recombinant; tags: N-terminal GST; dsDNA, one strand shown
In short: as §1

ETV1 = ETV1 (Homo sapiens, UniProt P50549 1-477); details: protein: recombinant; tags: N-terminal GST; dsDNA, one strand shown
In short: as §1

HSF1, sequence (Q00613 whole entry): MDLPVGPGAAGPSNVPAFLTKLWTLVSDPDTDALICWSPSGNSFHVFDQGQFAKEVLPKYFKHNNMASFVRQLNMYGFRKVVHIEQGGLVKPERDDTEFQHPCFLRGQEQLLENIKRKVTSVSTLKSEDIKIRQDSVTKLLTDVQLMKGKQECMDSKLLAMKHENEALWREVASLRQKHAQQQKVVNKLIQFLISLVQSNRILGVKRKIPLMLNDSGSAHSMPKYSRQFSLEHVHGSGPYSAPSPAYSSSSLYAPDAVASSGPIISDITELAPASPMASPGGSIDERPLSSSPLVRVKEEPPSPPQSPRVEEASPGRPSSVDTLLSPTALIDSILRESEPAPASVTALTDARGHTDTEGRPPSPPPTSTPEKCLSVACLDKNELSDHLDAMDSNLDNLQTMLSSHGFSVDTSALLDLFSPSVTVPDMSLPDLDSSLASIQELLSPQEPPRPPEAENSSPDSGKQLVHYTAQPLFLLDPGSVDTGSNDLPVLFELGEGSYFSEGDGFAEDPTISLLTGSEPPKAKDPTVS
CRX, sequence (O43186 whole entry): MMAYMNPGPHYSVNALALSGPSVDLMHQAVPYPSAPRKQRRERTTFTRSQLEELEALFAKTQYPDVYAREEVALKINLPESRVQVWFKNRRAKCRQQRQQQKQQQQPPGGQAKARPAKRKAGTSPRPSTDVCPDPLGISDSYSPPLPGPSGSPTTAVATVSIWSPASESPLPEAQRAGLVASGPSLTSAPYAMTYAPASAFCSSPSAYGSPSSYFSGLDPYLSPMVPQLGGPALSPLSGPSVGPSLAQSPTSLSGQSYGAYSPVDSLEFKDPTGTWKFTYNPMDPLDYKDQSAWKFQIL
ELF4, sequence (Q99607 whole entry): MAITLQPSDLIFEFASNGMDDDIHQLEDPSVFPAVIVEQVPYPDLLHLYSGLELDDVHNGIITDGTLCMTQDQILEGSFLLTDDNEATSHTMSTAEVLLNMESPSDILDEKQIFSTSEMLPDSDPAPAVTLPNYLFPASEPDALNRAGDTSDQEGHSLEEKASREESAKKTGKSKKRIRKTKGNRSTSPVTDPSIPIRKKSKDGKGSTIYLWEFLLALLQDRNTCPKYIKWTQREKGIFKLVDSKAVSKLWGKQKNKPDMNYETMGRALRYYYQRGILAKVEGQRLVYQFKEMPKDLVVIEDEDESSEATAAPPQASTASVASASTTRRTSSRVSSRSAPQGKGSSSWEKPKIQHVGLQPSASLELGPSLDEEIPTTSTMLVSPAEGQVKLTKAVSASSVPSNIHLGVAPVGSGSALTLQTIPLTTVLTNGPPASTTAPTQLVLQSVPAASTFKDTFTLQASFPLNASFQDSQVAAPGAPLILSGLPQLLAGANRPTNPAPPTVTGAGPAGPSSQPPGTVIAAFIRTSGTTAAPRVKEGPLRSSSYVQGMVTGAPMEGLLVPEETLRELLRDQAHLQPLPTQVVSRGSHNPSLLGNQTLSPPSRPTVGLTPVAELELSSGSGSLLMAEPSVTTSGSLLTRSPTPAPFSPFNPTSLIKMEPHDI
ETV1, sequence (P50549 whole entry): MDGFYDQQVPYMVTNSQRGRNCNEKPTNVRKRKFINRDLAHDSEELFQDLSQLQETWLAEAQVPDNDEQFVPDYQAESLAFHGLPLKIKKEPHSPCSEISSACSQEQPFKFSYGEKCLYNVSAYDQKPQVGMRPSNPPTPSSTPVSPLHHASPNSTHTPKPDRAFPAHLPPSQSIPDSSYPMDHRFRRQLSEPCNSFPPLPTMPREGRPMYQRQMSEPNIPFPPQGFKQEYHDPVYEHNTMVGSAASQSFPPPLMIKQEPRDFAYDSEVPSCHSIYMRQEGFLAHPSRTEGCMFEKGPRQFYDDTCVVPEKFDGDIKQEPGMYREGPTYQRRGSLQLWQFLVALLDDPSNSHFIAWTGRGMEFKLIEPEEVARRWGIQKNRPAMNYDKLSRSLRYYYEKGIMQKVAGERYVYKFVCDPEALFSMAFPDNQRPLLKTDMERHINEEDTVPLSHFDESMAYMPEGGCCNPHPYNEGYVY
ELF1, sequence (P32519 whole entry): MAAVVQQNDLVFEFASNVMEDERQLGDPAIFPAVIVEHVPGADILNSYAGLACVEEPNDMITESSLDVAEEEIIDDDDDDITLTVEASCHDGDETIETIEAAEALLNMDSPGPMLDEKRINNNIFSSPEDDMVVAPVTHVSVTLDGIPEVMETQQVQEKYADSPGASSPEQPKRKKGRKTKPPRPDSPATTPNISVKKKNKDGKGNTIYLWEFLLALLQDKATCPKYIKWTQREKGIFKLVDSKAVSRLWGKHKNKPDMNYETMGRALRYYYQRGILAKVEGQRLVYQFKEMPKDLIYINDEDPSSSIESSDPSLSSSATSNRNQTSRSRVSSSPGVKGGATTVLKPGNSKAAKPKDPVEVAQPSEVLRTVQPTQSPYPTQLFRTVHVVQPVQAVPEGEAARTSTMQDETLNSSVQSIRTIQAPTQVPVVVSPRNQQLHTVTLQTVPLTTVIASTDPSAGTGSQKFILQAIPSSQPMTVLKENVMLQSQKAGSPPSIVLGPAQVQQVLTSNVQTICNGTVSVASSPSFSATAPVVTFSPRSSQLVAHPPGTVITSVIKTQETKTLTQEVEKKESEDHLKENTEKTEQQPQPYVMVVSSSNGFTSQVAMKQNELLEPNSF
SPIB, sequence (Q01892 whole entry): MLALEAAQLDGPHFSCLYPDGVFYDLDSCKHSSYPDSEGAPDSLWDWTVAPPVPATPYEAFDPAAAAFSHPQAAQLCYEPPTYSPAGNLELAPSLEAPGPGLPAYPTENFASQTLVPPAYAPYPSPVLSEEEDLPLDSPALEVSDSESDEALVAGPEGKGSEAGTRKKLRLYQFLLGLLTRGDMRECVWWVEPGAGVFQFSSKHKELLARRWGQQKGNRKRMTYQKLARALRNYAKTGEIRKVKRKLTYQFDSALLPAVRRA
ETV5, sequence (P41161 whole entry): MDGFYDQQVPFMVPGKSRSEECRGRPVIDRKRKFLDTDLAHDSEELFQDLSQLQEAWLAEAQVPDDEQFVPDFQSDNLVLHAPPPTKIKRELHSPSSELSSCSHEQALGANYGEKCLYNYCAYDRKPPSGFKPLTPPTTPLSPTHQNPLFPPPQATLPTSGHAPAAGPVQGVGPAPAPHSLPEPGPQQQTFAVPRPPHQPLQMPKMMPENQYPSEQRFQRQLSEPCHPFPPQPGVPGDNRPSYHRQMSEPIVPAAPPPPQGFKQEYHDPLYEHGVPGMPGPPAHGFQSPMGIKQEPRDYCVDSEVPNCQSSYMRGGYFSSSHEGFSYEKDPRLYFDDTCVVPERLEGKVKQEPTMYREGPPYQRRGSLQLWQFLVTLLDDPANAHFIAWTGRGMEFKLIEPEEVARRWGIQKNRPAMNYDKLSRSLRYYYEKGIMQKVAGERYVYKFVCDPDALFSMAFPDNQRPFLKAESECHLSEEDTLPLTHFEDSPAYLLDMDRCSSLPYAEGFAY

**Q.** What does the source list for AAGTAA?
**A.** binding signal (FLI1): 1.17 fold enrichment (6-mer frequency, TF over GST control); binding signal (ELK1): 1.25 fold enrichment (6-mer frequency, TF over GST control); binding signal (GABPA): 1.3 fold enrichment (6-mer frequency, TF over GST control); binding signal (ERG): 1.25 fold enrichment (6-mer frequency, TF over GST control); binding signal (ELF1): 1.27 fold enrichment (6-mer frequency, TF over GST control); binding signal (EHF): 1.3 fold enrichment (6-mer frequency, TF over GST control); binding signal (SPI1): 1.34 fold enrichment (6-mer frequency, TF over GST control); binding signal (SPIB): 1.22 fold enrichment (6-mer frequency, TF over GST control); binding signal (ELK3): 1.27 fold enrichment (6-mer frequency, TF over GST control); binding signal (FEV): 1.24 fold enrichment (6-mer frequency, TF over GST control); binding signal (ETV5): 1.32 fold enrichment (6-mer frequency, TF over GST control); binding signal (HSF1): 1.24 fold enrichment (6-mer frequency, TF over GST control); binding signal (SPIC): 1.35 fold enrichment (6-mer frequency, TF over GST control); binding signal (ELF4): 1.27 fold enrichment (6-mer frequency, TF over GST control); binding signal (ELK4): 1.19 fold enrichment (6-mer frequency, TF over GST control); binding signal (ETV2): 1.38 fold enrichment (6-mer frequency, TF over GST control); binding signal (ELF3): 1.42 fold enrichment (6-mer frequency, TF over GST control); binding signal (CRX): 1.39 fold enrichment (6-mer frequency, TF over GST control); binding signal (ETV1): 1.31 fold enrichment (6-mer frequency, TF over GST control)
